The text below walks through data of PubChem BioAssay (NCI).

This is part of a sample that, as a whole, favours compounds with a hit. Of some 83,000 tested, about 20% had one in any assay.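 Plates (96-well) were seeded with cells, treated with compound at one concentration, and incubated for 48 hours before percent growth was determined.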 Unmarked numbers belong to inactive results. Calls of active or inactive are those of the source. How the source made its calls: active means growth percent below 10; inactive means the rest.

Test in all cases: NCI-60 one-dose screen, 48 h (100 = growth as untreated, 0 = no growth, -100 = all killed)
Test [1] has as its system DU-145 prostate. The note with it: 10 µM unless noted.
Test [2] relates to K-562 leukemia. The note with it: 10 µM unless noted.
Test [3] relates to MALME-3M melanoma. Particulars: 10 µM unless noted.
Test [4] deals with MDA-MB-231 breast. The note with it: 10 µM unless noted.
The subject of test [5] is RXF 393 renal. The note with it: 10 µM unless noted.
In test [6] the test system is SF-268 CNS. Particulars: 10 µM unless noted.
Test [7] relates to SF-295 CNS. Particulars: 10 µM unless noted.
Test [8] has as its system SF-539 CNS. Particulars: 10 µM unless noted.
The subject of test [9] is UACC-257 melanoma. Particulars: 10 µM unless noted.
Test [10] concerns M14 melanoma. Particulars: 10 µM unless noted.
Test [11] concerns HCT-15 colon. Particulars: 10 µM unless noted.
Test [12] deals with HT29 colon. The note with it: 10 µM unless noted.
The test system of test [13] is SNB-75 CNS. Particulars: 10 µM unless noted.
The test system of test [14] is SNB-19 CNS. The note with it: 10 µM unless noted.
Test [15] has as its system U251 CNS. Particulars: 10 µM unless noted.
Test [16] concerns PC-3 prostate. The note with it: 10 µM unless noted.
Test [17] relates to SK-MEL-5 melanoma. Particulars: 10 µM unless noted.
The subject of test [18] is UACC-62 melanoma. The note with it: 10 µM unless noted.
In test [19] the test system is LOX IMVI melanoma. Particulars: 10 µM.
For test [20], the system named is SK-MEL-28 melanoma. Particulars: 10 µM unless noted.

For the molecule `Cc1cccc(Nc2nc3ccccc3nc2/C=C/c2ccc(F)cc2)c1`, the growth in [1] is 101%; in [2], 86.5%; in test [3], 109%; in test [4] it was 97.1%; in test [5], 98%; in test [6], 91%. Moreover, the growth in test [7] was 107%; in test [8], 102%; in [9], 94.5%; in test [10], 93.3%; in test [11], 95.6%; in test [12] it was 86.4%. Moreover, the growth in test [13] is 91.9%; in test [14], 92.8%; in test [15], 94%; in test [16], 89.1%; in test [17], 88%; in test [18] it was 74.7%. Besides, the growth in [19] and in test [20] was 101% each time.

In the case of `CCOC(=O)C(N=Nc1ccc(S(=O)(=O)N=C(N)N)cc1)C(C)=O` (stereo not given), the growth in test [1] was 111%; in test [2], 94.1%; in test [3] it was 129%; in test [4] it was 107%; in test [5], 105%; in test [6] it was 101%. The growth in test [7] is 125%; in test [8], 104%; in test [9], 126%; in test [10], 124%; in test [11], 108%; in test [12] it was 107%. In addition, the growth in test [13] is 74.3%; in [14], 101%; in [15] it was 98.6%; in test [16], 98.5%; in test [17], 102%; in test [18], 99.2%. The growth in test [19] and in [20] was 109% in each case.

For the molecule `CC1(C)CC[C@]2(C(=O)O)CC[C@]3(C)C(=CCC4[C@@]5(C)C[C@@H](O)[C@@H]6OC(c7ccc(F)cc7)OC[C@@]6(C)C5CC[C@]43C)C2C1` (stereo not given in full), the growth in test [1] was 28.7%; in [2] it was 14.9%; in test [3] it was 39%; in test [4], 50.6%; in test [5], 42.8%; in [6] it was 41.3%. Moreover, the growth in test [7] is 32.7%; in test [8] it was 50.8%; in test [9], 42.3%; in [10], 40.4%; in test [11] it was 13.4%; in test [12] it was 25.4%. Further, the growth in [13] was 82.3%; in test [14], 34.9%; in test [15], 14.7%; in test [16], 17.6%; in [17], 17.2%; in [18], 45.5%. The growth in [19] was 19.9%; in [20], 53.9%.

With `O=C(CCN1C(=O)/C(=C/c2ccc(F)cc2)SC1=S)N1CCOCC1`, the growth in test [1] is 35.8%; in test [2], 43%; in test [3] it was 46.1%; in test [4], 60.9%; in test [5], 47.7%; in [6] it was 86.7%. Also, the growth in [7] was 104%; in test [8] it was 68.6%; in test [9], 52%; in test [10], 57.1%; in test [11], 55.3%; in [12] it was 78.7%. Also, the growth in test [13] is 98.3%; in test [14], 87.6%; in test [15], 89.1%; in test [16] it was 106%; in test [17], 83.2%; in test [18] it was 47.6%. The growth is 40.2% in test [19] and 72.9% in test [20].

Regarding `O=C(NN1C(=O)/C(=C/C=C/c2ccc([N+](=O)[O-])o2)SC1=S)c1cccc(O)c1`, the growth was -99.2% (active) in [1]; 6.17% (active) in [2]; -99.2% (active) in test [3]; -98.4% (active) in test [4]; -89.6% (active) in test [5]; -91.3% (active) in test [6]. Also, the growth in test [7] is -40.1% (active); in test [8] it was -100% (active); in [9], -85.2% (active); in [10], -89% (active); in test [11], -65.1% (active); in test [12], -67.2% (active). The growth was -71.3% (active) in test [13]; -96.5% (active) in test [14]; -96.2% (active) in [15]; -40.2% (active) in test [16]; -100% (active) in test [17]; -97.4% (active) in test [18]. The results for the growth in [19] and in test [20] were -93.5% (active) and -100% (active), respectively.

For the molecule `N/C(=N\c1nc2ccccc2s1)NC(=O)Nc1c(Cl)cccc1Cl`, the growth in [1] is 55.1%; in test [2] it was 19.6%; in test [3] it was 44%; in test [4] it was 28.9%; in test [5], 80.8%; in test [6] it was 42.2%. The growth in test [7] was 28.2%; in test [8], 30.8%; in [9], 75.4%; in test [10], 21.8%; in [11] it was 26.1%; in test [12] it was 8.87% (active). The growth in test [13] was 27.7%; in test [14] it was 54.7%; in [15] it was 27.9%; in [16], 63.2%; in [17], 22.4%; in [18] it was 23.6%. Further, the values for the growth in test [19] and in test [20] were 24.7% and 50.6%, respectively.

Take `CN(C)c1nc(NCCNS(=O)(=O)c2ccc(C3=Nc4c(N)nc(N)nc4NC(c4ccccc4)C3)cc2)nc(Nc2ccc(F)cc2)n1` (stereo not given): the growth in [1] is 58%; in test [2], 7.64% (active); in [3], 36.6%; in test [4], 20.7%; in test [5], 13.4%; in test [6], 46.9%. Further, the growth is 42.6% in [7]; -7.62% (active) in test [8]; 70.8% in test [9]; 49.4% in test [10]; 37.4% in test [11]; 18.3% in [12]. Also, the growth is 62.5% in [13]; 56.6% in [14]; 36.4% in test [15]; 26.5% in test [16]; 33.7% in [17]; 55.9% in [18]. The growth in test [19] is 3.29% (active); in test [20] it was 60.2%.
